Assay results: PubChem BioAssay AID977607 (Broad Institute, 2014)
Screen size: about 1,500 compounds; about 460 (31%) were called active. Inconclusive results (about 1%) are left out.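 Rule for the calls: active = curve reaches 40% activation over neutral controls at an AC40 no higher than the top valid tested concentration; inconclusive = no clear call, values can overlap the other calls; inactive = signal moving opposite to the expected increase, and the rest.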 Not all results are given here. Entries with a potency or affinity are not part of this list.

Assay: activators of glucose-dependent insulin secretion, dose response, cell-based, INS-1E, Gaussia luciferase, luminescence, cherry-pick, set 2 (AID 977607);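 note: 0% = median of the plate neutral control wells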
Settings: INS-1E GLuc insulin secretion reporter, 2-3 h, hits give high values; at 35 µM, 100% = signal doubled over neutral wells unless noted

Max activation, inactive:
CC(=O)c1cccc(-c2csc3ncnc(Sc4nnnn4C)c23)c1 -11.8% [at 0.005 µM, 100% = signal doubled over neutral wells], CCN(CC)C(=O)C1(P(=O)(c2ccccc2)c2ccccc2)CCC1 -17.4% [at 0.42 µM, 100% = signal doubled over neutral wells], O=C(c1ccco1)N(Cc1ccc(Cl)cc1)C1CCS(=O)(=O)C1 (stereo not given) 17.8%, CCn1nnnc1NCc1ccc(OCc2c(F)cccc2Cl)c(OC)c1 -22.7% [at 1.2 µM, 100% = signal doubled over neutral wells], O=c1c(Cc2ccc(Cl)cc2Cl)c(O)ccn1CC(F)(F)F 17.3%, COc1ccc(CNC(=O)C2Cc3c(-c4ccccc4)ccnc3O2)cc1OC (stereo not given) -21.6% [at 11 µM, 100% = signal doubled over neutral wells], C/C(Cl)=C\Cn1c(N2CCCC2)nc2c1c(=O)n(C)c(=O)n2C -30.4% [at 1.2 µM, 100% = signal doubled over neutral wells], CCNc1nc(NCC)nc(N(C#N)C(C)C)n1 28.6% [at 11 µM, 100% = signal doubled over neutral wells], Cc1nc2ccccc2c2nc(NC(=O)C(F)(F)F)nn12 -15.5% [at 11 µM, 100% = signal doubled over neutral wells], CN(C)c1ccc(/C=N/NC(=O)c2ccccc2Cl)cc1 -9.59% [at 0.046 µM, 100% = signal doubled over neutral wells], CC(C)Oc1ccc(Br)cc1C(=O)N/N=C/c1c[nH]c2ccccc12 -45.1%, NC(=O)c1ncn([C@@H]2O[C@H](C(=O)N[C@H](Cc3ccccc3)C(=O)O)[C@@H](O)[C@H]2O)n1 -32.5%, COc1ccc(N2CCN(C(c3cccs3)C(C)NC(=O)C(=O)N3CCOCC3)CC2)cc1 (stereo not given) -16.6% [at 3.8 µM, 100% = signal doubled over neutral wells], Cc1ccc(CC2S/C(=N/c3ccccn3)NC2=O)cc1 (stereo not given) -16.1% [at 0.42 µM, 100% = signal doubled over neutral wells], Cc1ccc(NC(=O)CC2S/C(=N/N=C/c3c[nH]c4ccccc34)NC2=O)cc1 (stereo not given) 19.8% [at 3.8 µM, 100% = signal doubled over neutral wells], CCOC(=O)N1CCN(S(=O)(=O)N2CCCC(C(=O)NCc3cc(OC)ccc3OC)C2)CC1 (stereo not given) -20.8% [at 1.2 µM, 100% = signal doubled over neutral wells], CC(=O)Nc1sc(C)c(C)c1C(=O)OCC(=O)Nc1cc(S(C)(=O)=O)ccc1Cl -22.2%, CCOC(=O)c1c(NC(=O)c2ccoc2C)sc(C(=O)N(C)C)c1C 12.6%, O=c1[nH]c(CN2CCN(c3ccc(O)cc3)CC2)nc2scc(-c3ccc(Cl)cc3)c12 -25.6%, CCOc1ccc(C(C)=O)cc1COC(=O)CN1C(=O)NC2(CCCC2)C1=O -28.5% [at 0.005 µM, 100% = signal doubled over neutral wells], COc1ccc2ccc(=O)oc2c1CC=C(C)C -13.3% [at 0.015 µM, 100% = signal doubled over neutral wells], COc1ccc(CNC(=O)COC(=O)c2cc(C)nc3ccccc23)cc1 16.2%, CCOC(=O)Cn1c(=O)n(Cc2ccc(OC)cc2)c(=O)c2cccnc21 -22.7% [at 0.005 µM, 100% = signal doubled over neutral wells], CCOC(=O)c1oc2ccccc2c1NC(=O)c1ccco1 -17.8% [at 0.135 µM, 100% = signal doubled over neutral wells], CCOC(=O)c1c(C)[nH]c(C(C)=NNC(=O)c2cccs2)c1C -42% [at 11 µM, 100% = signal doubled over neutral wells], CNC(=O)C(=O)NCC1OCCCN1S(=O)(=O)c1ccc(F)cc1C (stereo not given) -17.8% [at 0.005 µM, 100% = signal doubled over neutral wells], CC(C)NC(=O)C1(C)CCN1Cc1cccc(C#N)c1 (stereo not given) -13.6% [at 0.0016 µM, 100% = signal doubled over neutral wells], Cc1cccc(C(=O)NC(=S)NNC(=O)COc2c(C)cccc2C)c1 -26.2% [at 11 µM, 100% = signal doubled over neutral wells], COc1ccc(-c2cccc(C(=O)Nc3ccc(C)cc3)c2)cc1 26.8%, Cc1ccc(-n2nnnc2SCc2ccc(C(=O)O)cc2)cc1C -23.5% [at 3.8 µM, 100% = signal doubled over neutral wells], N#CC1=C(N)Oc2nc(-c3ccccc3)[nH]c2C1c1cccnc1 (stereo not given) -20.8% [at 0.005 µM, 100% = signal doubled over neutral wells], N#Cc1sc2nc(C3CC3)cc(-c3ccccc3)c2c1N -14.8% [at 0.015 µM, 100% = signal doubled over neutral wells], O=C1CSC(c2cccc(O)c2)N1Cc1ccccc1 (stereo not given) -24.7% [at 0.005 µM, 100% = signal doubled over neutral wells], C/C=C/c1ccc(OCCN2C(=O)NC(C)(C)C2=O)c(OC)c1 -11.4% [at 0.005 µM, 100% = signal doubled over neutral wells], CCn1ccc(C(=O)Nc2ccccc2SC)n1 -10.4% [at 0.046 µM, 100% = signal doubled over neutral wells], O=S(=O)(NCc1ccccc1)c1ccc(S(=O)(=O)N2CCCCC2)cc1 -11.7% [at 3.8 µM, 100% = signal doubled over neutral wells], NS(=O)(=O)c1ccc(CNC(=O)c2cc(S(=O)(=O)N3CCOCC3)ccc2N2CCCC2)cc1 -17.8% [at 0.0016 µM, 100% = signal doubled over neutral wells], CNS(=O)(=O)c1ccc2c3c(cccc13)C(=O)N2 19.7%, CC(=O)Nc1cccc(-n2c(=O)n(Cc3ccccc3)c(=O)c3[nH]cnc32)c1 18.8% [at 1.2 µM, 100% = signal doubled over neutral wells], N#CCCCc1cc2ccccc2cn1 -14.5% [at 0.046 µM, 100% = signal doubled over neutral wells], COc1cc(/C=N/NC(=O)CNC(=O)c2cccs2)ccc1O -23.7% [at 0.015 µM, 100% = signal doubled over neutral wells], COc1cc(/C=N/Nc2cc(C)nc(NS(=O)(=O)c3ccc(C)cc3)n2)ccc1O 36.9% [at 3.8 µM, 100% = signal doubled over neutral wells], COc1ccc(/C=N/NC(=O)Cn2cnc3ccccc3c2=O)cc1OC 23.7% [at 11 µM, 100% = signal doubled over neutral wells], CCNc1nc(CC)nc2c1oc1ccccc12 -18.9% [at 0.015 µM, 100% = signal doubled over neutral wells], N#CCc1nn2c(-c3ccccc3)ccnc2c1C#N -20% [at 0.015 µM, 100% = signal doubled over neutral wells], Cc1cccc(-n2c(C)c(C)c3c(N)ncnc32)c1 29.8%, COc1ccc(/C=C/c2nc(C#N)c(NCCN(C)C)o2)cc1OC -15.9% [at 0.42 µM, 100% = signal doubled over neutral wells], CCOCC(=O)Nc1c(C(=O)OCC)oc2ccccc12 28.8% [at 3.8 µM, 100% = signal doubled over neutral wells], Nc1[nH]c(C(=O)c2ccccc2)c(-c2ccncc2)c1C(=O)NCc1cccc2ccccc12 -29.2%, C[C@@H]1CN([C@H](C)CO)C(=O)c2cc(C3=CCCCC3)cnc2O[C@H]1CN(C)C(=O)CN1CCOCC1 -24.7% [at 0.005 µM, 100% = signal doubled over neutral wells], O=C(c1cccs1)N(Cc1ccc(Cl)cc1)C1CCS(=O)(=O)C1 (stereo not given) 21.3%, O=C(c1cccs1)N(Cc1cccc(F)c1)C1CCS(=O)(=O)C1 (stereo not given) 26.2% [at 0.005 µM, 100% = signal doubled over neutral wells], CCOC(=O)C1=NN(C(=O)Nc2cccc(C(F)(F)F)c2)C2C(=O)N(c3cccc(C(F)(F)F)c3)C(=O)C12 (stereo not given) 17.3% [at 3.8 µM, 100% = signal doubled over neutral wells], N#Cc1ccc(-c2ccc3c(c2)[C@@H]2[C@@H](CCN2C(=O)C2CCCC2)[C@@H](CO)N3)cc1 -29.6%, O=C(CCn1nc(-c2ccc(Cl)cc2)ccc1=O)NCCCN1CCCCCC1 -17.5% [at 0.005 µM, 100% = signal doubled over neutral wells]
